# From PubChem BioAssay (EPA / NIEHS)
# Values joined by “and” are separate entries in the source; they are usually repeats but may differ in a detail not shown here. Equal values may be shown once. Records with an inconclusive call do not appear. Active and inactive are the calls of the source. Rule for the calls: active = hit-call score of the fitted dose curve at least 0.9, where 1 is the maximum; inconclusive = response in the unintended direction; inactive = score below 0.9.
# Assay: CCTE_Shafer_MEA_dev_active_electrodes_number: CCTE's Neural Network Formation Assay for Number of Active Electrodes, Shafer Lab (AID 2284040);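 for AC50: potency for loss of active electrodes versus DMSO so lower counts are hits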
# Procedure: CCTE_Shafer_MEA_dev assay is conducted using Axion Biosystems 48 well microelectrode array (MEA) plates and Maestro recording system. Each well of the MEA plate contains a grid of 16 microelectrodes embedded in the culture surface. Electrically active cells, such as neurons, can be cultured over the electrodes, and electrical activity in these cells can be recorded extracellularly. The spontaneous firing of neurons is captured from each electrode on a microsecond timescale providing both temporally and spatially precise data. […] The CCTE_Shafer_MEA_dev assay uses primary cultures of rat cortical neurons. Recordings are made on days post-plating 5, 7, 9 and 12. As these cultures mature over time, neural networks develop functional activity and form cohesive networks in which electrical activity can be highly coordinated. CCTE_Shafer_MEA_dev_active_electrodes_number is 1 of 19 assay components of the CCTE_Shafer_MEA_dev assay. It measures the number of electrodes in a well with a mean firing rate of at least 5 spikes (action potential firings) per minute during a recording in a microelectrode array (MEA) using Axion Biosystems Maestro 768 channel amplifier with the AxIS adaptive spike detector. To collapse across multiple recordings made on days post-plating 5, 7, 9 and 12, the trapezoidal area-under-the-curve of the component is calculated.Data from the assay component CCTE_Shafer_MEA_dev_active_electrodes_number was analyzed into 1 assay endpoint. This assay endpoint, CCTE_Shafer_MEA_dev_active_electrodes_number, was analyzed in the negative analysis fitting direction relative to DMSO as the negative control and baseline of activity. Using a type of functional reporter, gain or loss-of-signal activity can be used to understand electrical activity.
# On the day prior to culture, each well was coated thoroughly with 150 uL of 0.05% polyethyleneimine (PEI, Sigma Cat P3143) in 50 mM HEPES (Sigma Cat H7523) at a pH of 8. The plate was incubated at 37C for one hour. PEI was rinsed out with 500 uL of sterile water three times. Plates were stored at 4C until the day of culture. This culture was plated at a seeding density of 1.5 x 10^5 cells/well on a 48-well MEA plate, prepared as described above. Cells were administered via a 25 uL media/laminin ([…]; Sigma Cat L2020-1MG) drop directly onto the microelectrode array, as adding the cells with the laminin results in better attachment than pre-coating with laminin. After 2 hours, an additional 475 uL of cortical media was added and the cells returned to the incubator. Exposure starts at day 0 of plating and is continued over twelve days of network development until the experiment is terminated. Cells are fed with fresh medium on DIV 5 and 9, following the recordings on those days. The entire volume of media in the well is exchanged and any vehicle or compound treatment is renewed. Complete details are found in OP-NHEERL/ISTD/SBB/TJS/2015-03-r0 (available on request, email shafer.tim@epa.gov). Measurement of the electrical activity is non-invasive, and recordings can be made from the same plate over multiple different days of the culture. In cortical neurons, this allows for the measurement of extracellular action potentials over the period during which networks form in the MEA plate.
Compound,AC50,outcome
CCC(=O)C(CC(C)N(C)C)(c1ccccc1)c1ccccc1 (stereo not given),3.55 µM (active),–
Cn1sc(Cl)cc1=O,4.47 µM (active),–
COP(=O)(OC)O/C(=C\Cl)c1cc(Cl)c(Cl)cc1Cl,78.5 µM (active) and 51.5 µM (active),–
CCOP(=S)(OCC)Oc1nc(Cl)c(Cl)cc1Cl,22.5 µM (active) and 6.77 µM (active) and 22.1 µM (active),–
C=C(C)C(=O)[O][Sn]([CH2]CCC)([CH2]CCC)[CH2]CCC,0.0266 µM (active),–
CC(C)(C)c1cc(O)ccc1O,6.05 µM (active),–
O=C(O)C(F)(F)C(F)(F)C(F)(F)C(F)(F)C(F)(F)C(F)(F)C(F)(F)C(F)(F)C(F)(F)C(F)(F)F,–,inactive
O=C1C2(Cl)C3(Cl)C4(Cl)C(Cl)(Cl)C5(Cl)C3(Cl)C1(Cl)C5(Cl)C24Cl (stereo not given),4.58 µM (active),–
CC(=O)[O][Hg][c]1ccccc1,0.0146 µM (active),–
ClC1(Cl)C2(Cl)C3(Cl)C4(Cl)C(Cl)(Cl)C5(Cl)C3(Cl)C1(Cl)C5(Cl)C24Cl (stereo not given),2.07 µM (active),–
